Test results from PubChem BioAssay AID1477 (National Center for Advancing Translational Sciences (NCATS), 2009).
Among all 230,000 compounds or so, fewer than 10 were called active. Not shown: some 3% with an inconclusive outcome. The call rests on the fitted dose curve; in most records, active means well fitted curve in the direction sought with a large enough effect; inconclusive means small, poorly fitted or top-dose-only effect, or effect the other way, or another doubt; inactive means no such curve, though single readings can be large or run the other way. Only a sample is shown.

Target: Runt-related transcription factor 1 (Homo sapiens) + Core-binding factor subunit beta (Homo sapiens) (UniProt Q01196+Q13951)
Sequence (Q01196 whole entry, looked up): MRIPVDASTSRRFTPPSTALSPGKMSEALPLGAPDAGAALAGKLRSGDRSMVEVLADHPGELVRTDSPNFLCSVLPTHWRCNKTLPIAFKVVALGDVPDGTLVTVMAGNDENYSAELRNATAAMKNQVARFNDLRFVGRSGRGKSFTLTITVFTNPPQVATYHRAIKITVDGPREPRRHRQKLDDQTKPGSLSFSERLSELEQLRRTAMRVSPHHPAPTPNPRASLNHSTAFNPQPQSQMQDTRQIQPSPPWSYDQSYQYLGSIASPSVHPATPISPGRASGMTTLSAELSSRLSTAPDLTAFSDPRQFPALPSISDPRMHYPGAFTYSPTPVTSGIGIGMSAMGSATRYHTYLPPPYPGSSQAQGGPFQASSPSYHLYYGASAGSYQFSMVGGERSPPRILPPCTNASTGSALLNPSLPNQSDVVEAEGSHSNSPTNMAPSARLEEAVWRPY
Sequence (Q13951 whole entry, looked up): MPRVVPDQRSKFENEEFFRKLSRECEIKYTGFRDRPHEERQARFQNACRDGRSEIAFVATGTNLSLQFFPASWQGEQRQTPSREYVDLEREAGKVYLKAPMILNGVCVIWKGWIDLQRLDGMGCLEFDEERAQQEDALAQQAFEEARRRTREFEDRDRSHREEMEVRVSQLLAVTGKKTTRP
Test: qHTS Assay for Compounds Blocking the Interaction Between CBF-beta and RUNX1 for the Treatment of Acute Myeloid Leukemia; further: % of control where 0% means no effect
Conditions: AlphaScreen CBFb-His/RUNX1-biotin binding, biochemical; series mostly up to 59.8 µM
Text: NIH Chemical Genomics Center [NCGC]
NIH Molecular Libraries Probe Production centers Network [MLPCN]
Assay Submitter (PI): Paul Liu
Core Binding Factor (CBF) abnormalities are associated with 20-25% of all acute myeloid leukemias (AML), of which 5-10% are further sub classified as acute myelomonocytic leukemia with eosinophilia, also known as M4Eo in the FAB classification scheme. This subtype of leukemia is usually associated with chromosome 16 inversion (p13:q22). Chromosome 16 inversion results in formation of the fusion oncogene CBFB-MYH11, which encodes the fusion protein CBF-beta-SMMHC.
It has been hypothesized that the interference of CBF-beta and RUNX1 binding could have therapeutic implications for patients with CBF mediated leukemias. We developed a CBF-beta and RUNX1 binding assay in AlphaScreenTM format and optimized it for high throughput screening to search for inhibitors. The goal of this project is to screen MLPCN's compound collection (MLSMR) for identifying the inhibitors of the interaction between CBF-beta and RUNX1 proteins as research probes. If these probes work well in the animal models, the ultimate goal of this project is to development a new drug treatment for this disease.
This assay can not be used to assess how apparent inhibitors interfere with protein binding, and whether inhibitors specifically bind to either protein. Disruption of this protein-protein interaction, through any mechanism, is the intended target activity.
NCGC Assay Protocol Summary:
Step, Parameter, Description
(1) Reagent, 3 uL CBFb-His/RUNX1-biotin mix incubated together for 20 minutes at room temperature (30 nM each)
(2) Compound or control, 23 nL compound stock solution
(3) Incubation, 15 minutes at Room temperature
(4) Reagent, 1 uL 50 ng each of beads (Nickel beads and streptavidin beads)
(5) Incubation, 90 minutes at Room temperature
(6) Detection, Excitation=365 nm Emission=440 nm, Envision reader in AlphaScreenTM mode
Keywords: MLSMR, MLPCN, NIH Roadmap, qHTS, NCGC, Core binding factor, CBF, CBF-beta, Acute myeloid leukemia

activity, negative = inhibition, inactive:
CN(C)/C=C(/C(=O)c1ccc(F)cc1)S(=O)(=O)c1ccc(F)cc1
COc1ccc(C2c3[nH]c4ccccc4c3CCN2CCCn2cccn2)cc1C (stereo not drawn)
S=c1nc(C23CC4CC(CC(C4)C2)C3)nc2sccn12
Cc1ccc(-c2ccc(/C=C(\C#N)C(N)=S)o2)c([N+](=O)[O-])c1
Cc1cccc(N2CCN(C(=O)c3cccc(S(=O)(=O)N4CCc5ccccc5C4)c3)CC2C)c1 (stereo not drawn)
CCO[C@@H]1OC(C(=O)NC2CC2)=C[C@H](C)[C@H]1CCCO
CCC1(CC)C(=O)C2=C3C1[C@H](C(=O)OC)C=C(C(=O)OC)C[C@H]3[C@H]1C(=O)N(Cc3ccccc3)C(=O)[C@H]1[C@H]2C (stereo partly drawn)
CC(=O)OCC(NC(=O)C(Cc1ccccc1)NC(=O)OC(C)(C)C)C1OC(n2ccc(=O)[nH]c2=O)C(OC(C)=O)C1OC(C)=O (stereo not drawn)
COc1cc(S(=O)(=O)N2CCOCC2)ccc1NC(=O)COc1ccc(N(C)S(=O)(=O)c2ccc(C)cc2)cc1
CNC(=O)/C(C#N)=C/c1c(F)cccc1Cl
CCCCNC(=O)CSc1nc2ccc(NC(=O)CSc3nnc(N)s3)cc2s1
CN(CC(=O)Nc1ccc(F)cc1)CC(=O)Nc1ccc(Cl)c(S(=O)(=O)N2CCOCC2)c1
NC(=O)c1ccc(NC(=O)COC(=O)c2c3c(nc4ccccc24)/C(=C\c2ccc4c(c2)OCO4)CCC3)cc1
COc1cc(OC)c2c(C)cc(=O)oc2c1C(CCN1CCCCC1)c1ccc(N(C)C)cc1 (stereo not drawn)
Cc1cc(C(=O)NCCc2ccc(Cl)cc2)n(-c2ccccc2)n1
Cc1ccc(CNC(=O)C2(C(F)(F)F)C/C(=C\Cc3ccccc3)CCCO2)o1 (stereo not drawn)
CCCN1CCC(=O)N(C(CSc2ccc(C)cc2)Cc2ccccc2)CC1 (stereo not drawn)
Cn1ncc(N2CCN(S(=O)(=O)c3ccc(Br)cc3)CC2)c(Cl)c1=O
CC1(C)OC(C(O)(c2ccccc2)c2ccccc2)C(C(O)(c2ccccc2)c2ccccc2)O1 (stereo not drawn) 6.37% [at 13.1 µM]
CCc1c(C)nc2c(-c3ccccc3)c(C)nn2c1Nc1ccc(NC(C)=O)cc1
Cn1ncc2c(NNC(=O)Cc3cccc4ccccc34)ncnc21
O=c1ccn([C@@H]2O[C@H](COP(=O)(O)OP(=O)(O)OP(=O)(O)O)[C@@H](O)[C@H]2O)c(=O)[nH]1
CCC/C(C)=N\Nc1nc2c(c(=O)n(C)c(=O)n2C)n1C
O=C1CN(Cc2ccccc2)S(=O)(=O)c2ccccc21
CCc1nnc(NC(=O)[C@@H](NC(=O)c2cccc(C)c2)C(C)C)s1
O=[N+]([O-])c1ccccc1S(=O)(=O)Nc1cccc2cccnc12
N#Cc1c(C(F)(F)F)cc(-c2cccs2)nc1N1CCCCC1
COc1ccc2nc(NC(=O)[C@@H]3CCCN3C(=O)c3cccs3)sc2c1
Cc1ccc(OCCCCN2CCCCC2)c(Br)c1
C[C@H]1Cc2c(-c3ccccc3)nc3c(c2CO1)CN(C(=O)C1CC1)CC3 -2.96% [at 13.1 µM]
COc1ccc(-c2nc3c(c4c2C[C@H](c2ccccc2)OC4)CN(S(=O)(=O)c2c(C)noc2C)CC3)c(C)c1 2.29% [at 13.1 µM]
CCOC(=O)C1=C(CSc2nnnn2C)N(C)C(=O)NC1c1ccccc1 (stereo not drawn)
COc1ccc(SC[C@H](Cc2ccccc2)N2CCN(CCc3ccccc3)CCC2=O)cc1
CON(C)S(=O)(=O)c1ccc2c(c1)NC(=O)C1CCCN21 (stereo not drawn)
O=C(NCCc1ccccn1)c1cccnc1Oc1ccc(Cl)cc1
COc1ccc(SCCN2CCN(CC(C)C)CCC2=O)cc1
Cc1ccccc1C(OCCN(C)C)C1CCCCC1 (stereo not drawn)
COC(=O)c1ccc(C(NC(=O)OCc2ccccc2)/C(F)=C/[C@@H](C)C(=O)O)cc1 (stereo partly drawn)
C[C@@H]1O[C@@H](OC[C@H]2O[C@@H](Oc3cc(O)c4c(c3)O[C@H](c3ccc(O)c(O)c3)CC4=O)[C@H](O)[C@@H](O)[C@@H]2O)[C@H](O)[C@H](O)[C@H]1O
COc1ccc(NC(=O)CSc2ncnc3[nH]ncc23)cc1
COc1ccc(-c2nc3c(c4c2C[C@H](c2ccccc2)OC4)CN(C(=O)c2cccnc2)CC3)c(C)c1 2.51% [at 13.1 µM]
CC1CCN(C(=S)c2ccc(-c3ccc(Cl)cc3Cl)o2)CC1
O=C(/C=C/c1ccc(OCc2c(F)cccc2Cl)cc1)N1CCOCC1
OCCC(O)CO (stereo not drawn)
COc1ccc2cc(-c3[nH]ncc3CNCCn3nc(C)cc3C)ccc2c1
COC(=O)c1ccc([C@@H](O)[C@H](C)C(=O)CC(=O)OC(C)(C)C)cc1
O=C(Nc1cc(C(=O)Nc2ccc(S(=O)(=O)O)cc2)cc(C(=O)Nc2ccc(S(=O)(=O)O)cc2)c1)Nc1cc(C(=O)Nc2ccc(S(=O)(=O)O)cc2)cc(C(=O)Nc2ccc(S(=O)(=O)O)cc2)c1
Cc1ccccc1C(CC(=O)c1cccs1)C(C#N)C#N (stereo not drawn)
CC[C@H](C)[C@H](NC(=O)[C@@H](N)CCC(=O)O)C(=O)N[C@@H](CC(C)C)C(=O)N[C@@H](CC(=O)O)C(=O)N[C@H](C(=O)N1CCC[C@H]1C(=O)N[C@@H](CO)C(=O)N[C@H](C(=O)O)[C@@H](C)O)C(C)C
CCCCOc1ccc(C(=O)N/C(=C/C=C/c2ccccc2)C(=O)N2CCOCC2)cc1
CC(Oc1cccc(NC(=O)c2cccs2)c1)C(=O)c1ccccc1 (stereo not drawn)
Cc1cccc(Nc2nc3c(S(=O)(=O)c4ccccc4)nnn3c3ccccc23)c1C
CCO[C@@H]1OC(C(N)=O)=C[C@H](c2ccc(Br)cc2)[C@H]1CCCO
O=c1c(O)c(-c2ccc(O)cc2)oc2ccccc12
N=c1n(CCc2ccccc2)c2ccccc2n1Cc1ccccc1F
O=C1CCC(=O)N(O)CCCCCNC(=O)CCC(=O)N(O)CCCCCNC(=O)CCC(=O)N(O)CCCCCN1
CC1CN(c2nc(-c3ccccc3)nnc2-c2ccccc2)CC(C)O1 (stereo not drawn)
CCOCCCNCc1ccc(OCc2ccc(F)cc2)c(OC)c1
O=C(NCc1ccco1)c1ccc(NS(=O)(=O)c2cccc([N+](=O)[O-])c2)cc1
COc1cc(OC)c2c(c1C(CCN1CCCCC1)c1ccc(N(C)C)cc1)OC(=O)CC2c1ccc(N(C)C)cc1 (stereo not drawn)
O=C(NCC1CCCO1)c1ccccc1-c1nc(-c2ccccc2Cl)no1 (stereo not drawn)
COc1ccc(CCNC(=O)CSc2nc(-c3ccc(OC)c(OC)c3)ccc2C#N)cc1
COc1ccc(C[C@H](C(=O)O)N2C(=O)c3ccc(C(=O)O)cc3C2=O)cc1
O=C(N/N=C/c1ccc(Cl)cc1)c1nc2ccc([N+](=O)[O-])cc2c(=O)[nH]1
COc1ccc(-c2ccc(OC)c(C3C4C=CCC(C)C4C(=O)N3Cc3ccccc3)c2)cc1C (stereo not drawn)
O=S(O)S(=O)(=O)O
CCN(CC)N=Nc1cccc(NC(C)=O)c1
Cc1cc(N(C)C)nc(Cl)n1
CN(C)C(=O)c1ccc2c(c1)C1C3CCC(C3)C1C(c1ccccc1)N2 (stereo not drawn)
COC(=O)c1c(C)oc(C)c1S(=O)(=O)Nc1ccc(C(C)C)cc1
O=C(/C=C/c1ccc2c(c1)OCO2)NCc1cn2cc(Cl)ccc2n1
C=CCCC(=O)Nc1nc(C)c(-c2csc(Nc3ccc(Cl)cc3)n2)s1
COc1ccc2[nH]c3c(C)c4cc[n+](C)cc4c(C)c3c2c1
CCCCCCCC1=Cc2ccc(F)cc2C(C(C(=O)OC)C(=O)OC)N1C(=O)OC (stereo not drawn)
CCOC(OCC)OCC
Cc1ccc(-c2nnc(-n3nnc4ccccc43)c3ccccc23)cc1
COc1ccc(C2CC(O)(c3ccccc3)Oc3cc(C)cc(C)c32)cc1 (stereo not drawn)
CC(=O)Nc1ccc(S(=O)(=O)N2N=NC3C2C2CC4C3(CN(C(=O)OC(C)(C)C)S4(=O)=O)O2)cc1 (stereo not drawn)
C=C1CCN(C(CC(C)C)C(=O)NCc2cc(OC)c(OC)c(OC)c2)S(=O)(=O)c2ccccc21 (stereo not drawn)
COc1cc(NC(=S)N2CCCC(C)C2)c(OC)cc1Cl (stereo not drawn)
COC(=O)CCc1ccccc1S(=O)(=O)N(CCC(=O)OC)Cc1ccccc1
OC1CCCN(c2ncnc3c2nnn3Cc2c(F)cccc2Cl)C1 (stereo not drawn)
COc1ccc(CN2CCC(=O)c3ccccc3S2(=O)=O)cc1
COc1ccc(C2/C=C\CN(Cc3ccco3)C(C)C(=O)N2Cc2ccc(F)cc2)cc1 (stereo not drawn)
CCCCc1nn(-c2ccccc2C(F)(F)F)c(=O)n1Cc1ccc(-c2ccccc2S(=O)(=O)NC(=O)c2sccc2C)cc1
O=c1[nH]nc(SCCS(=O)(=O)c2ccc(F)cc2)n1-c1ccccc1C(F)(F)F
O=C(O)c1ccc(NS(=O)(=O)c2ccc3c(c2)C(=O)c2cc(S(=O)(=O)Nc4ccc(C(=O)O)cc4)ccc2-3)cc1
COc1ccc(N)c(OC)c1
COc1ccc(NC(=O)C2C3C=CC(C3)C2C(=O)NCc2ccccn2)c(OC)c1 (stereo not drawn)
COc1cccc(OC)c1C(=O)NC(=S)Nc1ccc(N2CCOCC2)c(Cl)c1
Cn1c(=O)c2c(-c3cccc(Br)c3)c(C#N)c(N)nc2n(C)c1=O
O=C(NCC1CC1)C1(C(F)(F)F)C/C(=C\CCO)CCCO1 (stereo not drawn)
CCN(CC)/[N+]([O-])=N/Oc1cc(O/[N+]([O-])=N/N2CCCC2CO)c([N+](=O)[O-])cc1[N+](=O)[O-] (stereo not drawn)
